Source: PubChem BioAssay AID1053118 (Broad Institute, 2014)
Entries with a potency or affinity are not part of this list. Active and inactive are the calls of the source.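 The calls were made as follows: active = fitted half-maximal concentration for ATP signal loss at most twice the top valid dose; inconclusive = flat curve between -70 and -30%, or an invalid fit; inactive = flat within ±30%, wrong direction, or potency past limit.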

test: viability loss in HepG2 hepatoma cells – cell-based, cherry-picks, set 5, cytotoxicity control, dose response (AID 1053118); settings: ATP luminescence, 72 h; series mostly up to 26 µM

Row | Compound | outcome
1 | N#C[C@@H]1[C@@H](c2ccccc2C2=CCCCC2)[C@H](CO)N1S(=O)(=O)c1ccccc1 | inactive
2 | Cc1cccc(N2CCN(S(=O)(=O)c3cn(C)cn3)CC2)c1C | inactive
3 | CN1CCN(C(=O)c2cccc(-c3cnc4cnc(-c5ccccc5Oc5ccccc5)cn34)c2)CC1 | inactive
4 | S=C(NCC1CCCO1)Nc1ccc(Cl)cc1Cl (configuration not stated) | inactive
5 | O=C(c1cccnc1)N1C[C@H]2[C@@H](c3ccccc31)[C@@H](CO)N2CC1CCCC1 | inactive
6 | CN1c2ccc(-c3ccccc3)cc2[C@@H]2[C@@H](CCN2C(=O)CN2CCOCC2)[C@@H]1CO | inactive
7 | C[C@@H]1CN([C@@H](C)CO)C(=O)c2cc(NC(=O)CCCN(C)C)ccc2O[C@H]1CN(C)Cc1ccc(-c2ccccc2)cc1 | inactive
8 | CC1CN(C(=O)c2cc3c(=O)n4ccccc4nc3n2C)CC(C)O1 (configuration not stated) | inactive
9 | C[C@H]1CN([C@@H](C)CO)C(=O)c2cc(NC(=O)C3CCCCC3)ccc2O[C@@H]1CN(C)Cc1ccc(-c2ccccc2)cc1 | inactive
10 | COCC(=O)Nc1ccc2c(c1)C(=O)N(C)[C@@H]1CC[C@H](CC(=O)NCc3ccccc3Cl)O[C@@H]1CO2 | inactive
11 | CN1c2ccc(-c3ccccc3)cc2[C@H]2[C@H](CCN2C(=O)CN2CCOCC2)[C@@H]1CO | inactive
12 | O=C(Nc1ccccc1F)N1C[C@@H]2[C@H](c3ccccc31)[C@H](CO)N2C(=O)C1CCOCC1 | inactive
13 | C=CCC[C@H](Cc1ccc(F)cc1)C(=O)OC[C@H](Cc1c[nH]c2ccccc12)NC(=O)[C@@H](CC=C)CC(=O)N[C@@H](CO)Cc1ccccc1 | inactive
14 | O=S(=O)(c1ccccc1F)N1CC[C@H]2[C@H](CO)Nc3ccc(-c4cccc(F)c4)cc3[C@H]21 | inactive
15 | Cc1ccc(S(=O)(=O)N2CC3(C)CN(S(=O)(=O)c4ccc(C)cc4)CC(C)(C2)C3=O)cc1 | inactive
16 | CCCCOc1ccc(C(C)NC(=O)C2CCCN(S(=O)(=O)CCC)C2)cc1 (configuration not stated) | inactive
17 | CC1(C)Cc2c(C#N)c(SCC(=O)c3ccccc3)nc(N3CCOCC3)c2CS1 | inactive
18 | COc1ccc(-c2csc(CCn3nc(C)cc3C)n2)cc1OC | inactive
19 | Cn1cnc(S(=O)(=O)N2CCN(c3ccccc3)CC2)c1 | inactive
20 | COCC(C)n1c(SCc2nc(N)nc(Nc3ccccc3C)n2)nc2ccccc2c1=O (configuration not stated) | inactive
21 | O=S(=O)(c1cccc(F)c1)N1CC[C@@H]2[C@H]1c1cc(-c3cccc(F)c3)ccc1N[C@@H]2CO | inactive
22 | C[C@H](O)C#Cc1ccc2c(c1)O[C@@H](CN(C)C)[C@H](C)CN([C@H](C)CO)S2(=O)=O | inactive
